Drawing on ChEMBL document CHEMBL2218924, “A broad activity screen in support of a chemogenomic map for kinase signalling research and drug discovery” (Biochem J, 2013), this text covers residual activity for one compound.

In assay [1] the target is T1, Ephrin type-A receptor 3 (Homo sapiens) (UniProt P29320).
T1 sequence (whole entry): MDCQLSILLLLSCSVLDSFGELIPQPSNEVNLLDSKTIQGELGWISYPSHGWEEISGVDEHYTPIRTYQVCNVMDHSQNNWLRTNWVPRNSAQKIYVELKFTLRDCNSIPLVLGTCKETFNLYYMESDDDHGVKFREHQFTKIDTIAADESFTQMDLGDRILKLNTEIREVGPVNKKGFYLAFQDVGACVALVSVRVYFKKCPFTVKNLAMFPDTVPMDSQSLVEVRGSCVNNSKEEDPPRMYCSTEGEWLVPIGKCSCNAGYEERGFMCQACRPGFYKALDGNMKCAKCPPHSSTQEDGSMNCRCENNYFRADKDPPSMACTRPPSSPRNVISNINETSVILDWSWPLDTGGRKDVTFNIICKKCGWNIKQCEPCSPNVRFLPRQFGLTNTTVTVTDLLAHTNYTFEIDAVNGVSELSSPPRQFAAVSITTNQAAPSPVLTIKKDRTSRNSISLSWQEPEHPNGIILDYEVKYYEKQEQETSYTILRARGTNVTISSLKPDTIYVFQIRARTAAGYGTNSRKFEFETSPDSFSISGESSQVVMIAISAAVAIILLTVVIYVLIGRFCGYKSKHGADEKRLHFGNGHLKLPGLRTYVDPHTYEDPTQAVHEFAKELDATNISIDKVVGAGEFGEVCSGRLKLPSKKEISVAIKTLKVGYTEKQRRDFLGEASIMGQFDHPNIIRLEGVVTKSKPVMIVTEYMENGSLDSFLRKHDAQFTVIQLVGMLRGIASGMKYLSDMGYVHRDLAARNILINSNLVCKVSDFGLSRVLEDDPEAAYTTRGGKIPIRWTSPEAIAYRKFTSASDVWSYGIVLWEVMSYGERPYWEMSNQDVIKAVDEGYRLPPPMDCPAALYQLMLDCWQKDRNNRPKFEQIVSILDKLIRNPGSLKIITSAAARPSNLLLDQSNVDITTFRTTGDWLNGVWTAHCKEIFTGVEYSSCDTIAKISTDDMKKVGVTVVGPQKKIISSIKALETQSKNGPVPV
The settings on record: at 10 µM.

Assay [2] concerns the target Ephrin type-A receptor 5 (Homo sapiens) (UniProt P54756). The conditions noted are these: at 1 µM.
Assay [3] has the same target. The settings on record: at 10 µM.
For assay [4], the target named is Ephrin type-A receptor 7 (Homo sapiens) (UniProt Q15375). The conditions noted are these: at 1 µM.
Assay [5] has the same target. The settings on record: at 10 µM.
In assay [6] the target is T2, Ephrin type-A receptor 8 (Homo sapiens) (UniProt P29322).
T2 sequence (whole entry): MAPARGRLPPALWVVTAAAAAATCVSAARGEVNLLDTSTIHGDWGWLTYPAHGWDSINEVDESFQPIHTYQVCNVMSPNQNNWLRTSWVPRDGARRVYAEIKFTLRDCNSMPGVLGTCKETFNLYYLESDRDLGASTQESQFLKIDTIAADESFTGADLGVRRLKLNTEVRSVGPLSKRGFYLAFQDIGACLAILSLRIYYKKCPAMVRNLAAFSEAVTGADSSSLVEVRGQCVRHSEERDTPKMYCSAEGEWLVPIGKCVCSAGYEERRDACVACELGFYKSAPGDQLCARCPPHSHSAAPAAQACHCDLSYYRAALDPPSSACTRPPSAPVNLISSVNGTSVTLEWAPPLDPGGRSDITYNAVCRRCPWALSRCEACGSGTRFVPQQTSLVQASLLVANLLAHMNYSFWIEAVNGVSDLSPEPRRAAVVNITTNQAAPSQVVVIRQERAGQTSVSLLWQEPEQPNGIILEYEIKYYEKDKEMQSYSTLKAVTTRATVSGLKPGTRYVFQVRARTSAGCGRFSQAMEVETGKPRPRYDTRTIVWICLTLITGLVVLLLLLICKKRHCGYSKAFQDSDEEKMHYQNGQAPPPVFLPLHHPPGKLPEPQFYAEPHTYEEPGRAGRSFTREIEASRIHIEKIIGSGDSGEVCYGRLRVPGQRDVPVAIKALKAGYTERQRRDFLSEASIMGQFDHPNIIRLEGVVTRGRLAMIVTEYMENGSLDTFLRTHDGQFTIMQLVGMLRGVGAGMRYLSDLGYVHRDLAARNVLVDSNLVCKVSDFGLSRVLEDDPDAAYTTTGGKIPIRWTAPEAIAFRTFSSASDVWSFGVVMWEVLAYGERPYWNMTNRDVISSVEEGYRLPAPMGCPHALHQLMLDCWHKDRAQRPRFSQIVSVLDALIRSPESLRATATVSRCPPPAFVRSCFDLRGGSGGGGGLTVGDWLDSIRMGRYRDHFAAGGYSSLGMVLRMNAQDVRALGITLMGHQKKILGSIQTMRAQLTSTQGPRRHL
The conditions noted are these: at 1 µM.

For assay [7], the target named is T2, Ephrin type-A receptor 8 (Homo sapiens). The conditions noted are these: at 10 µM.
The target of assay [8] is T3, Ephrin type-B receptor 1 (Homo sapiens) (UniProt P54762).
T3 sequence (whole entry): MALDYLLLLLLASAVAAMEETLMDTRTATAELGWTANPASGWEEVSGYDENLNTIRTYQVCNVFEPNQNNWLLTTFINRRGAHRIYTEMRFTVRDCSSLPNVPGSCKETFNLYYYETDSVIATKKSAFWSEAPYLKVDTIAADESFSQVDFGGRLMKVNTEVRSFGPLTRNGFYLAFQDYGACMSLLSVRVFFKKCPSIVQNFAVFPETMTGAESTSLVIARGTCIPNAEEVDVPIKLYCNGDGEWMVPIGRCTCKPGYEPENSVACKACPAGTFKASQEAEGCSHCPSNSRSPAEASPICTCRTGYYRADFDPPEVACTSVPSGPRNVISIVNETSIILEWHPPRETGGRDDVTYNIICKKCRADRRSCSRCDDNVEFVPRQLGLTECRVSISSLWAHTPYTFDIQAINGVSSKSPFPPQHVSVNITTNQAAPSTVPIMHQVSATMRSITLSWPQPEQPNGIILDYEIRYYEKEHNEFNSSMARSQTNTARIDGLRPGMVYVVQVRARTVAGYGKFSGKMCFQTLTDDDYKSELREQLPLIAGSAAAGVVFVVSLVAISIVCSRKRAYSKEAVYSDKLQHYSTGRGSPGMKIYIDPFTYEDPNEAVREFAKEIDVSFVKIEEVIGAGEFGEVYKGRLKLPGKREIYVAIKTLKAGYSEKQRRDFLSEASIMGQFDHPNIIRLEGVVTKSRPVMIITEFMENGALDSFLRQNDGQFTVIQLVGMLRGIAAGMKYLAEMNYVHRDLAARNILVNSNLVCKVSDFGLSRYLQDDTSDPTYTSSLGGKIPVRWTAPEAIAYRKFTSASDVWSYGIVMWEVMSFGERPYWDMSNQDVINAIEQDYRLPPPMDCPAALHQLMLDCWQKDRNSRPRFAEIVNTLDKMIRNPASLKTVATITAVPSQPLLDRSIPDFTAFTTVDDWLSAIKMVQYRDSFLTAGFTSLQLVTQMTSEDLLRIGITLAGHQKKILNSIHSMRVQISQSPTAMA
The conditions noted are these: at 1 µM.

The target of assay [9] is T3, Ephrin type-B receptor 1 (Homo sapiens). The conditions noted are these: at 10 µM.
The target of assay [10] is T4, Ephrin type-B receptor 2 (Homo sapiens) (UniProt P29323).
T4 sequence (whole entry): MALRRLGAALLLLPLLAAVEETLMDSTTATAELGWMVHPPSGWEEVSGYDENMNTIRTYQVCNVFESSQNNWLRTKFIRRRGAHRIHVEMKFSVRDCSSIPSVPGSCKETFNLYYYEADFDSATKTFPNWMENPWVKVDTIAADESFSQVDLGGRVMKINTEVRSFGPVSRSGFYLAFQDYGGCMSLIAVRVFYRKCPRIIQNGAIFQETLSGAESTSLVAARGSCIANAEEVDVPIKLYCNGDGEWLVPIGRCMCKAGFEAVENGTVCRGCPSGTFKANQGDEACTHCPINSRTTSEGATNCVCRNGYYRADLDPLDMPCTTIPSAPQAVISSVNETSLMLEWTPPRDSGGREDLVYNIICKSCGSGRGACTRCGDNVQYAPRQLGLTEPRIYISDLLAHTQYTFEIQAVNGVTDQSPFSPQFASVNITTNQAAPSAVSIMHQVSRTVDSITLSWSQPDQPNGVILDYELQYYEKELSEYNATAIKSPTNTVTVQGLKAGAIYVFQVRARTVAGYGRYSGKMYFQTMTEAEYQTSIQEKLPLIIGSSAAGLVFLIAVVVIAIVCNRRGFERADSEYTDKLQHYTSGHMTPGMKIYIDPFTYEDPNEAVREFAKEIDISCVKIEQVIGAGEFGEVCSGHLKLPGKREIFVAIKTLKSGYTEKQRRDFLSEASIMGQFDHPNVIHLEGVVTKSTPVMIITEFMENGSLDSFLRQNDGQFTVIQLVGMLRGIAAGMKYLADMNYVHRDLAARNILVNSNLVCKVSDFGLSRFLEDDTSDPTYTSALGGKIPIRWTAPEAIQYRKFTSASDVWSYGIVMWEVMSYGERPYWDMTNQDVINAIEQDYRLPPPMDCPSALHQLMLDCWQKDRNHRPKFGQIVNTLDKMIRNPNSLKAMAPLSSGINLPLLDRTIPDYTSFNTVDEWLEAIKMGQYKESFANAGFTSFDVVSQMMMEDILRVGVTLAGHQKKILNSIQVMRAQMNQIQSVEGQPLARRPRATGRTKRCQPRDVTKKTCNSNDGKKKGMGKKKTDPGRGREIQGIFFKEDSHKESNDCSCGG
The settings on record: at 1 µM.

For assay [11], the target named is T4, Ephrin type-B receptor 2 (Homo sapiens). The conditions noted are these: at 10 µM.
Assay [12] addresses T5, Ephrin type-B receptor 3 (Homo sapiens) (UniProt P54753).
T5 sequence (whole entry): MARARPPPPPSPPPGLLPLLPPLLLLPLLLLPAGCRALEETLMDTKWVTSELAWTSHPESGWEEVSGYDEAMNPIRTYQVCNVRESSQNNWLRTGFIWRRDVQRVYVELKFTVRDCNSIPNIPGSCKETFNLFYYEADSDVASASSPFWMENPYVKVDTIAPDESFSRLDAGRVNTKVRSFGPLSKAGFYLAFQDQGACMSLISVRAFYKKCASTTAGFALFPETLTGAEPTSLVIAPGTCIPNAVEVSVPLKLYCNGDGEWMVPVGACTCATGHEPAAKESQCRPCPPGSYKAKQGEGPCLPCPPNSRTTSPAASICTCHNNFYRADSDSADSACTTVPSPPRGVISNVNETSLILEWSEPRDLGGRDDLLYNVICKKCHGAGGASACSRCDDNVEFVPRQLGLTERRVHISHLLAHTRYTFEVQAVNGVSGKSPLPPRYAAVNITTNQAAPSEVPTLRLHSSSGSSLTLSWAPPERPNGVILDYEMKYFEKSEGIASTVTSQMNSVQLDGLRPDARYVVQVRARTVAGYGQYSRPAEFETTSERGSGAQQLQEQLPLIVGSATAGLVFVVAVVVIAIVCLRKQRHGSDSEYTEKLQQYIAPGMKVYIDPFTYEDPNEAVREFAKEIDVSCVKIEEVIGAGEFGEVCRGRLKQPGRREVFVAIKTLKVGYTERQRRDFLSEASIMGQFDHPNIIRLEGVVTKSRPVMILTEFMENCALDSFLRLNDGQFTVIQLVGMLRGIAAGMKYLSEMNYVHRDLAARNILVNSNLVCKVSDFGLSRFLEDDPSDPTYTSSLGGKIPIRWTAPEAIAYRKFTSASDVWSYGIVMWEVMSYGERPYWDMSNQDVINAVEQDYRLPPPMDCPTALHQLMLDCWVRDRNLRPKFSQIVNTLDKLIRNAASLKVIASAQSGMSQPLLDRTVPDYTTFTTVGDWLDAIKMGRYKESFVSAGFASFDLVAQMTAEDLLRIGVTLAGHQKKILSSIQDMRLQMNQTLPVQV
The settings on record: at 1 µM.

Assay [13] concerns the target T6, Ephrin type-B receptor 4 (Homo sapiens) (UniProt P54760).
T6 sequence (whole entry): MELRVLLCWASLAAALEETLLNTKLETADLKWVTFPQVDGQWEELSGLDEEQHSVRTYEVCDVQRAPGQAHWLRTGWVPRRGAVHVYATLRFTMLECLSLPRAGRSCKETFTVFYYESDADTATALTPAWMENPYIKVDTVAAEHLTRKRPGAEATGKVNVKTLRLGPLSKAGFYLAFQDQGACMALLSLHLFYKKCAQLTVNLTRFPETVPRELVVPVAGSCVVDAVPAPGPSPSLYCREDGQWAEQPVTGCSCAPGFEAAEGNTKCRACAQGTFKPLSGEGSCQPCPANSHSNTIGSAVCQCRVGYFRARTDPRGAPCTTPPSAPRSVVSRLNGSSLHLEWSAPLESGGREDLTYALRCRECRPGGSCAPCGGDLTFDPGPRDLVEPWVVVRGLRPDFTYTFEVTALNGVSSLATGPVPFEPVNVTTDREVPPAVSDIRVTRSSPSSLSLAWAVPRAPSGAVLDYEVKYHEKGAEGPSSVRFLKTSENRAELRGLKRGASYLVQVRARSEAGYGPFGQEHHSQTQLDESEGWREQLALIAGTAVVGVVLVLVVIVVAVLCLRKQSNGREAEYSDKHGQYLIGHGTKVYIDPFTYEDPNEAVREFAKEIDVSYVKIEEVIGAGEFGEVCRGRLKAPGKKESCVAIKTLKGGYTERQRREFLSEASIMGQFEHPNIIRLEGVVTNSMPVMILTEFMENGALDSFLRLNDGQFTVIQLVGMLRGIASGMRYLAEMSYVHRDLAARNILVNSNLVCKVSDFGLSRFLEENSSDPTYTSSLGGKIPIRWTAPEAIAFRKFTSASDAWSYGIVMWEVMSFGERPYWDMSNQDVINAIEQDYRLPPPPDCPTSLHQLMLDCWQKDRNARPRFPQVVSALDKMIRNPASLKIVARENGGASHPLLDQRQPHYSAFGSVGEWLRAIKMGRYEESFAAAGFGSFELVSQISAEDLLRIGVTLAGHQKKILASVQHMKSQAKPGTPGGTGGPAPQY
The conditions noted are these: at 1 µM.

The target in assay [14] is T6, Ephrin type-B receptor 4 (Homo sapiens). The conditions noted are these: at 10 µM.
Assay [15] has as its target Receptor tyrosine-protein kinase erbB-4 (Homo sapiens) (UniProt Q15303). The settings on record: at 1 µM.
The target is the same in assay [16]. The settings on record: at 10 µM.
Assay [17] has as its target Focal adhesion kinase 1 (Homo sapiens) (UniProt Q05397). The conditions noted are these: at 1 µM.

Sequence of Ephrin type-A receptor 5 (Homo sapiens) (P54756 whole entry): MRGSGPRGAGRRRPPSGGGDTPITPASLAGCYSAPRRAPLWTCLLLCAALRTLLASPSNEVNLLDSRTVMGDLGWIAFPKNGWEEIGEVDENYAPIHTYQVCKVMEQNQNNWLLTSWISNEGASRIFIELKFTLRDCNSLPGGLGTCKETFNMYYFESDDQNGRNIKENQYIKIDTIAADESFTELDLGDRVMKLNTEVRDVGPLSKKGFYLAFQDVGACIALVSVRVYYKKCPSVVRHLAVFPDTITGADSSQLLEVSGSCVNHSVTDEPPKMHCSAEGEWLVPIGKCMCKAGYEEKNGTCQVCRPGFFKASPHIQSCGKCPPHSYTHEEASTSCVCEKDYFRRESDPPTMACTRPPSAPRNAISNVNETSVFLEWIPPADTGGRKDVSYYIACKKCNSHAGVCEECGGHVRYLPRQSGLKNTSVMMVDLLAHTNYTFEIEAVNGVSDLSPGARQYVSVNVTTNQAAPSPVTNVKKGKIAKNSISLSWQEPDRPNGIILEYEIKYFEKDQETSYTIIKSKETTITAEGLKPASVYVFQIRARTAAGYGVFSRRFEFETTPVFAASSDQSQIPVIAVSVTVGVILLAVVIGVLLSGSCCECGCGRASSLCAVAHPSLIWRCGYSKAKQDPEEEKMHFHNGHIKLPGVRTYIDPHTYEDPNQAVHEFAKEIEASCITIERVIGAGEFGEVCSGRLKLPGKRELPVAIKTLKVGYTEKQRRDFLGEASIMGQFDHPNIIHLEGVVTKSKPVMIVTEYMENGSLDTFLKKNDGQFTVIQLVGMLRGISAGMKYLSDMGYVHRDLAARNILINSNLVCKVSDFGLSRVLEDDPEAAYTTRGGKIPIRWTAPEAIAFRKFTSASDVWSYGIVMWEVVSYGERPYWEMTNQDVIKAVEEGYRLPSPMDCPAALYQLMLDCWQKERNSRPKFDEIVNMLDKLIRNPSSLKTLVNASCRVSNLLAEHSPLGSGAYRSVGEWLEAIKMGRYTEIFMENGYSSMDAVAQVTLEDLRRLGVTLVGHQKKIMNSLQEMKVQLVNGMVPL
Sequence of Receptor tyrosine-protein kinase erbB-4 (Homo sapiens) (Q15303 whole entry): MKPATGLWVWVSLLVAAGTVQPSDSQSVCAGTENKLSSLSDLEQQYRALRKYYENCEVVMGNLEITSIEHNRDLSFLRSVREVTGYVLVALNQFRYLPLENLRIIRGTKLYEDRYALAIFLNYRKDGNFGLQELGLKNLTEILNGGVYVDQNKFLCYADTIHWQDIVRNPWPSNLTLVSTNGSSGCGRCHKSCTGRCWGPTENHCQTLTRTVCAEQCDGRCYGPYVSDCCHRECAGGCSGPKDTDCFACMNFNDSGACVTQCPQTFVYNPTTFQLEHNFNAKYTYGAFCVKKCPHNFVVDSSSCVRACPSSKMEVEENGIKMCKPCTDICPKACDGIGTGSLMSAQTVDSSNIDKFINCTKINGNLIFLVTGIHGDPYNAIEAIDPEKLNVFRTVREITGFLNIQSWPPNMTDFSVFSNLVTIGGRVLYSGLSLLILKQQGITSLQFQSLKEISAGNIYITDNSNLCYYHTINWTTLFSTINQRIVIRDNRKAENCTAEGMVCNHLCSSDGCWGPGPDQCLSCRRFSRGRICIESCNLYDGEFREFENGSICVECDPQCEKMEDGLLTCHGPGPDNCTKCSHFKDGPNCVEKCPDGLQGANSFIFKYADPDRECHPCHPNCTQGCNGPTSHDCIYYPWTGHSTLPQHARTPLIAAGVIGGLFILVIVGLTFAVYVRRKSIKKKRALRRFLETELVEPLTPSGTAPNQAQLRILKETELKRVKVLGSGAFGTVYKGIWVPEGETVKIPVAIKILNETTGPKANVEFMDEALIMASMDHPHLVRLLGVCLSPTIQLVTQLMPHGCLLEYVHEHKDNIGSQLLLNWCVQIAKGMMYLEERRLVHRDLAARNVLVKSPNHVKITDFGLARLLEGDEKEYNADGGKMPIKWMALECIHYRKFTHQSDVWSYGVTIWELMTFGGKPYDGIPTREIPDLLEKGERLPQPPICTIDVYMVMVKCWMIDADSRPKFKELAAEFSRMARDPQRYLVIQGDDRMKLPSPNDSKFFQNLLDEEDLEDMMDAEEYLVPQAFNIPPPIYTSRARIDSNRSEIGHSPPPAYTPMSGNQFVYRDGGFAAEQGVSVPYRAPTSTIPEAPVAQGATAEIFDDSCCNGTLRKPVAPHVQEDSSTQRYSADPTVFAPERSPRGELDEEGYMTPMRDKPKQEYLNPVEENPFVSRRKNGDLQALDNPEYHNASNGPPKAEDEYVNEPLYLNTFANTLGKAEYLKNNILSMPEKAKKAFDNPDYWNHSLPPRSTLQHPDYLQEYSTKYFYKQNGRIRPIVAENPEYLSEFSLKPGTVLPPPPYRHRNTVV
Sequence of Ephrin type-A receptor 7 (Homo sapiens) (Q15375 28-998 limits assumed): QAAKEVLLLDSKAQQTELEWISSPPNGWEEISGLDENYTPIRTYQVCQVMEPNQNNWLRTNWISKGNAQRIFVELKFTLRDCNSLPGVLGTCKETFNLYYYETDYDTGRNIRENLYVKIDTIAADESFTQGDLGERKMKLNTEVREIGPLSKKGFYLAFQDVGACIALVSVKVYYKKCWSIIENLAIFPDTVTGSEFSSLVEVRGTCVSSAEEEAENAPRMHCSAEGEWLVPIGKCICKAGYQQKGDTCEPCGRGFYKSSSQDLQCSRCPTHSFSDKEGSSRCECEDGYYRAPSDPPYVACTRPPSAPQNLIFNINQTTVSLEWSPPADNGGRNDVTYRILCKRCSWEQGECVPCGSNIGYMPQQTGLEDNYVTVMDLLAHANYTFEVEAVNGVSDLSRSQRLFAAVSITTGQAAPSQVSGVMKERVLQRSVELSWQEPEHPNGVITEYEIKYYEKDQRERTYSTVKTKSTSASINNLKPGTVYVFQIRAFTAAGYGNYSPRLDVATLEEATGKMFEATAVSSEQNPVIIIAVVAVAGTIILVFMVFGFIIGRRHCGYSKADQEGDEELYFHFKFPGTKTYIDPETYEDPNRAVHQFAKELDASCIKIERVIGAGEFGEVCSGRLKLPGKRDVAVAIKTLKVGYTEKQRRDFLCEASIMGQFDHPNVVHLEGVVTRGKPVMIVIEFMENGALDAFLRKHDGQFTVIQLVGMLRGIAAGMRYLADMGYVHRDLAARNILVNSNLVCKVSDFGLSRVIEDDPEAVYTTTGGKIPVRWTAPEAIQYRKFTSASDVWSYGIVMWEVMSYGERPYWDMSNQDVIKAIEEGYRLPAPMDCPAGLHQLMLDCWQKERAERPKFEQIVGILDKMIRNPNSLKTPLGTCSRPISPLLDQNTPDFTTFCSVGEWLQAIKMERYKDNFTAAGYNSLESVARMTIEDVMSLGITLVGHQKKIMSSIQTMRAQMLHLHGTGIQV
Sequence of Focal adhesion kinase 1 (Homo sapiens) (Q05397 2-1052 limits assumed): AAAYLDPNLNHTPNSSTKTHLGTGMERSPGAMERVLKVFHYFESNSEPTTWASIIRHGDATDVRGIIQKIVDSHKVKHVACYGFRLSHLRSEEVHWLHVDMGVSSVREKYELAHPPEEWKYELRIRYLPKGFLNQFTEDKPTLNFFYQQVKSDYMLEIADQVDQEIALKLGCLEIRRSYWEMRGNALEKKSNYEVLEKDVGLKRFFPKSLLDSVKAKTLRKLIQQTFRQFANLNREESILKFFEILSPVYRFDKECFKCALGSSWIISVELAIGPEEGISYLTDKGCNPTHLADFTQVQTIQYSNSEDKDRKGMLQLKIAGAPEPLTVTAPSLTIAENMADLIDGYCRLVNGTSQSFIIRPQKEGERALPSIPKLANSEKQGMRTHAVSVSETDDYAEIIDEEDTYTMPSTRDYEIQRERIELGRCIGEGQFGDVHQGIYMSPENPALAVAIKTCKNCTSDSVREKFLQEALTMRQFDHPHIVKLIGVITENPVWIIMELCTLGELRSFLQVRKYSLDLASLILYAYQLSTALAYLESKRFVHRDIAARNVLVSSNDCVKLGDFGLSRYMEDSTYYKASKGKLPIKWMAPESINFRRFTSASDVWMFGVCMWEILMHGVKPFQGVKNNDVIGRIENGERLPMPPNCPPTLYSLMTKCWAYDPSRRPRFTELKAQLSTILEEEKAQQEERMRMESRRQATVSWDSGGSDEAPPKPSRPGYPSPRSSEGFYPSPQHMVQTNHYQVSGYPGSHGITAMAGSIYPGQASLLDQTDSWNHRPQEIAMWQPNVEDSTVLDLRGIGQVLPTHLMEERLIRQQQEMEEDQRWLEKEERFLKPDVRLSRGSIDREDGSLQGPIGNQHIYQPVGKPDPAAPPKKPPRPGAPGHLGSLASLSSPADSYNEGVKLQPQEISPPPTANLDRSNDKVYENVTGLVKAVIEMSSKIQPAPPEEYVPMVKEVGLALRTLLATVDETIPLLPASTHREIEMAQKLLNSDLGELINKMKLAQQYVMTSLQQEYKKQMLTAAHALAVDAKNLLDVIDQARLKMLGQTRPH

In the case of `Cn1nc2c3c(cccc31)C(=O)c1ccccc1-2`, the residual activity in assay [1] was determined as 73%; in assay [2] it was 110%; in assay [3] it was 99%; in assay [4], 95%; in [5], 88%; in [6], 94%. In addition, the residual activity in [7] was 81%; in assay [8], 94%; in [9] it was 77%; in assay [10] it was 108%; in assay [11], 109%; in assay [12] it was 104% (inactive). For the same compound, the residual activity came out at 87% in assay [13]; 83% in assay [14]; 93% in [15]; 90% in assay [16]; 95% in assay [17].
